Results taken from PubChem BioAssay AID372 (MTDP, 2006).
The whole screen tested about 100,000 compounds, of which about 770 (0.77%) were called active. This is one part of a sample in which actives are shown more often than they occur. No stated cut-off is given here; in the data, active means inhibition above about 50%; inactive means the rest.

target: Gag-Pol polyprotein (Human immunodeficiency virus type 1 group M subtype B (isolate HXB2)) (UniProt P04585); test: RNase H inhibition, HIV 1 Gag Pol polyprotein, FRET biochemical assay, screening (AID 372); details: HIV-1 RT RNase H, FRET RNA/DNA substrate fluorescence; at 10 µM; stronger effect = higher value

SMILES | inhibition
Cc1ccc(N=C2NC(=O)/C(=C/c3ccc(-c4cc([N+](=O)[O-])ccc4Cl)o3)S2)cc1Cl | 25% (inactive)
Cc1cc(Cl)ccc1OC(C)C(=O)N1CCN(c2cccc(Cl)c2)CC1 (stereo unspecified) | 10% (inactive)
O=C(CC1SC(=Nc2ccccc2)N(c2ccccc2)C1=O)Nc1ccccc1 (stereo unspecified) | 58% (active)
Cc1ccc(-n2nc3ccc(NC(=O)c4ccc([N+](=O)[O-])cc4)cc3n2)cc1Cl | 53% (active)
C=CCc1cccc2cc(C(=O)Nc3ccc(Cl)c(Cl)c3)c(=O)oc12 | 62% (active)
O=C1c2ccccc2-c2onc3ccc(Oc4ccccc4)c1c23 | 2% (inactive)
CCCC1=C(C(=O)OCC)C(c2ccc(Cl)cc2Cl)NC(=O)N1 (stereo unspecified) | 4% (inactive)
COc1ccc(/C=N/OCC(=O)N2CCN(C(c3ccccc3)c3ccccc3)CC2)cc1OC | 45% (inactive)
Cc1ccccc1N=C(NOCc1ccc(Cl)cc1Cl)c1nonc1N | 13% (inactive)
O=C1/C(=C\c2cc3c(cc2[N+](=O)[O-])OCO3)SC(=S)N1c1ccccc1 | 24% (inactive)
CCOc1cc(C2C(C(=O)OCc3ccc(OC)cc3)=C(C)NC3=C2C(=O)CCC3)cc(Cl)c1O (stereo unspecified) | 2% (inactive)
O=C(CSc1nc2sc3c(c2c(=O)n1-c1ccc(Cl)cc1)CCCC3)c1ccccc1 | 13% (inactive)
O=C(NNc1ccc([N+](=O)[O-])cc1)c1ccc([N+](=O)[O-])cc1 | 5% (inactive)
Cc1sc2nc(SCC(N)=O)[nH]c(=O)c2c1C | 0% (inactive)
Cc1cccc(N2C(=O)NC(=O)/C(=C\C=C\c3ccccc3[N+](=O)[O-])C2=O)c1 | 24% (inactive)
Cc1cccnc1NS(=O)(=O)c1cc(Cl)ccc1Cl | 10% (inactive)
COc1ccc(N2C(=O)/C(=C\c3cc(OC)ccc3O)SC2=S)cc1 | 22% (inactive)
COc1ccc2c(c1)-c1c(ssc1=S)C(C)(C)N2C(=O)c1ccccc1Br | 27% (inactive)
COc1ccc(C)cc1NC(=O)C(=O)NCc1ccc(C)cc1 | 5% (inactive)
COc1ccc(NC(=O)C2CC(C)=C(C)CC2C(=O)O)cc1 (stereo unspecified) | 2% (inactive)
Cc1ccc2cc(C3=C/C(=C/c4cccc(Br)c4)C(=O)O3)ccc2c1 | 4% (inactive)

SMILES | inhibition
CCOc1ccc(-n2c(O)c(C3=c4cc(Br)ccc4=NC3=O)sc2=S)cc1 | 9% (inactive)
Cc1ccc(-c2nc3cc(Cl)cc(Cl)c3o2)cc1N | 0% (inactive)
COc1ccc(N2C(=O)c3cccc4c([N+](=O)[O-])ccc(c34)C2=O)cc1 | 16% (inactive)
OCCNCCCOc1cc(Cl)ccc1Cl | 8% (inactive)
O=C(COc1ccc(Cl)cc1Cl)Nc1ccc(NC(=O)COc2ccc(Cl)cc2Cl)cc1 | 52% (active)
COc1cc(/C=N/Nc2nc(N3CCOCC3)nc(N3CCOCC3)n2)cc(OC)c1 | 5% (inactive)
Cc1ccc(S(=O)(=O)N(CC(O)CN(CC(C)C)CC(C)C)c2cccc(C)c2)cc1 (stereo unspecified) | 9% (inactive)
O=C(Cn1c(NCCCO)nc2ccccc21)c1ccc(Br)s1 | 11% (inactive)
COc1ccc(OCCOc2c(Cl)cc(/C=C3\SC(=S)NC3=O)cc2OC)cc1 | 47% (inactive)
Cc1ccc(C(=O)NC(=S)Nc2cc(Cl)c(Cl)cc2Cl)cc1 | 40% (inactive)
O=C1OC(c2ccccc2)=C/C1=C/c1ccc([N+](=O)[O-])cc1 | 2% (inactive)
COc1cc(/C=C2\SC(=O)N(c3ccccc3)C2=O)ccc1O | 27% (inactive)
Brc1ccccc1OCCCCCn1ccnc1 | 5% (inactive)
O=C1/C(=C\c2ccc(O)cc2)SC(=S)N1c1ccc(Cl)cc1 | 36% (inactive)
O=C(NC(=S)Nc1ccc(-c2nc3ncccc3o2)cc1)c1cccc(F)c1 | 32% (inactive)
CC(NC(=O)CSCc1ccccc1Cl)c1ccccc1 (stereo unspecified) | 54% (active)
O=C1/C(=C/c2cccnc2)SC(=S)N1c1cccc(F)c1 | 3% (inactive)
COc1ccc(-c2csc(NC3OC(=O)c4c3ccc(OC)c4OC)n2)cc1 (stereo unspecified) | 20% (inactive)
O=C(NC(=S)Nc1ccc2oc(-c3cc(Cl)ccc3Cl)nc2c1)c1cccc(F)c1 | 18% (inactive)
COc1ccc(-c2nnc(SCC(=O)c3cccc([N+](=O)[O-])c3)n2-c2ccc(C)cc2)cc1OC | 19% (inactive)
COc1ccc(NC(=NCCc2ccccc2)SC2CC(=O)N(c3ccc(F)cc3)C2=O)cc1 (stereo unspecified) | 9% (inactive)

SMILES | inhibition
COc1ccccc1C(=O)NC(=S)Nc1cc(-c2nc3ccccc3o2)ccc1C | 10% (inactive)
O=C(/C=C/c1ccccc1)NC(=S)Nc1ccc(Br)cn1 | 21% (inactive)
Cc1ccc(OCCOc2ccc(Cl)cc2/C=C2\SC(=S)NC2=O)c(C)c1 | 43% (inactive)
COc1cc(/C=C2\C(=O)N(c3ccc(S(N)(=O)=O)cc3)N=C2C)ccc1OCc1ccccc1 | 53% (active)
O=C(COC(=O)c1ccccc1I)c1ccc2c(c1)OCCO2 | 57% (active)
O=C(NCc1ccccn1)C(=O)Nc1ccc(Oc2ccccc2)cc1 | 54% (active)
CC(C)c1ccc(/C=C2/C(=O)NN(c3ccccc3)C2=O)cc1 | 4% (inactive)
CCc1c(C#N)c(N)nc(SCC(=O)c2ccc(C)cc2)c1C#N | 13% (inactive)
O=c1/c(=C/c2ccc(-c3ccccc3Cl)o2)sc2nc3ccccc3n12 | 3% (inactive)
Cc1cccc(C)c1NC(=O)c1ccc(N(Cc2ccc(Cl)cc2)S(C)(=O)=O)cc1 | 15% (inactive)
CC(C)=C1C2CCC1C(C(=O)NCc1ccccc1)C2C(=O)O (stereo unspecified) | 0% (inactive)
NC(=O)c1ccccc1NC(=O)c1sc2ccccc2c1Cl | 0% (inactive)
C=CCc1cccc2cc(C(=O)Nc3ccccc3)c(=O)oc12 | 12% (inactive)
Clc1ccccc1-c1nc(-c2cccnc2)no1 | 20% (inactive)
CC(=O)c1cccc(NC(=S)NC(=O)c2ccc(C)cc2)c1 | 17% (inactive)
COC(=O)CSc1nc(N)c(C#N)c(-c2ccc(OC)cc2)c1C#N | 4% (inactive)
O=C(/C=C/c1ccc(-c2ccc(Cl)c(Cl)c2)o1)c1ccco1 | 2% (inactive)
CCOC(=O)C1=C(C)N=c2s/c(=C\c3ccc(-c4cc(C)c(C)c([N+](=O)[O-])c4)o3)c(=O)n2C1c1ccc(OC)c(OC)c1 (stereo unspecified) | 51% (active)
O=C(NC(=S)Nc1ccc(Cl)c(-c2nc3cc(Cl)ccc3o2)c1)c1ccc(F)cc1 | 53% (active)
